Rows were chosen to be rich in hits. Some 5.3% of all compounds tested hit in one or more screens of this group.
PfM18AAP inh = PfM18AAP enzyme inhibition | 290,000 compounds, 1.2% hits | inhibition, % at 7.35 µM | recombinant PfM18AAP, H-Glu-NHMec fluorogenic cleavage;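 active = inhibition above the campaign mean inhibition over all tested compounds plus 3 SD, cut at about 28% in these data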;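 note: 0% = plate median of test compound wells and 100% = 2 mM ZnCl2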
Mot1-301 SUMO = SUMOylation pathway inhibition by Mot1-301 growth rescue | S. cerevisiae Mot1-301 growth rescue, ATP luminescence, 38.5C; percent above DMSO median, 100 means doubled | 320,000 compounds, 1% hits | growth rescue, % at 18.8 µM;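 active = every valid replicate shows activation above 250% relative to neutral control wells; inactive = the rest, any valid replicate at or below 250%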;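 note: OY570 slx delta 5 strain wells were the positive control but not used for scaling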
HIF act = HIF pathway transcriptional activation. 300,000 compounds, 0.32% hits. activation, % at 7.5 µM (by protocol). U2OS HRE-luciferase reporter, luminescence; normalized: DMSO 0%, desferrioxamine 100%. AID 1910;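 active = mean activation of at least 10% of the iron chelator positive control signal, with at least half of replicates also reaching 10%; inconclusive = mean and replicate majority disagree about reaching 10%; inactive = mean and most replicates under 10%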
ALR H2O2 inh = human ALR oxidase inhibition via reduced H2O2 | inhibition, % (test concentration not listed) | purified ALR, DTT oxidation, H2O2 HRP-luminol luminescence | AID 485317 | 290,000 compounds, 3.8% hits;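 active = mean replicate inhibition above about 79%, with every replicate also reaching it, limit read from the data; inconclusive = only one of the two criteria met; inactive = mean below limit and not every replicate reaching it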
Target sequence (P55789 whole entry, looked up): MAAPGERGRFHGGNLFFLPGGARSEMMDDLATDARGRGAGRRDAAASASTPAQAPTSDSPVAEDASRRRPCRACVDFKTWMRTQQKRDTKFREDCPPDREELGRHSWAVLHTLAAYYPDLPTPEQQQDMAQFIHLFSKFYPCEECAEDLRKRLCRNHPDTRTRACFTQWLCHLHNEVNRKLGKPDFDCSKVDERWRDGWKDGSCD
An asterisk follows results filed as active; ? = inconclusive; nt = no result shown.

SMILES | PfM18AAP inh | Mot1-301 SUMO | HIF act | ALR H2O2 inh
CC(Oc1ccc2c(-c3ccccc3)cc(=O)oc2c1)C(=O)NCCN1CCOCC1 (centres undefined) | -0.3 | 4.6 | 0.2 | -1.7
CCNc1nc(NCC)nc(N/N=C/c2ccc(N(C)C)cc2)n1 | 7.1 | -3.8 | 0.0 | 98.9*
COc1cccc(OC)c1C(=O)N1CCN=C1SCc1cccnc1 | 5.2 | -0.4 | -1.7 | 98.6*
COc1ccc2nc(NNC(=O)C3COc4ccccc4O3)sc2c1 (centres undefined) | 30.6* | 15.4 | 0.2 | 98.7*
Cc1ccc(OCC(=O)NNC(=O)CCc2ccccc2)c(Br)c1 | 4.2 | 14.6 | -0.6 | -62.5
COCc1[nH]nc2c1C(c1ccc(OC)c(OC)c1)C(C#N)=C(N)O2 (centres undefined) | 7.3 | 3.4 | -0.7 | 22.6
O=C(O)c1cccc(NS(=O)(=O)c2ccc(Cl)c(C(=O)Nc3cccc([N+](=O)[O-])c3)c2)c1 | nt | -1.4 | 0.1 | 51.0
CC(NC(=O)Cn1cc([N+](=O)[O-])cn1)c1ccc(C(C)(C)C)cc1 (centres undefined) | nt | -9.0 | -0.5 | -0.3
CCOC(=O)Nc1cccc(Nc2ccccc2)c1 | 0.2 | -6.1 | 0.5 | 99.0*
CSc1nc(O)c(C(c2ccc(F)cc2)c2c(O)nc(SC)[nH]c2=O)c(=O)[nH]1 | nt | -21.3 | 0.0 | 3.3
COC(=O)c1[nH]c2ccccc2c1Sc1ccccc1 | 3.0 | -5.5 | 3.3 | -5.4
Cc1ccccc1OCC(=O)Nc1nnc(-c2ccncc2)s1 | 1.6 | 3.6 | -0.1 | 86.7*
NC(=O)Cc1ccc(Nc2nnc(-c3ccc(O)cc3)c3ccccc23)cc1 | -4.5 | -2.2 | 0.5 | 99.1*
O=C(CCNC(=O)c1ccc(Cl)cc1)Nc1cccc(S(=O)(=O)N2CCCCCC2)c1 | nt | -8.9 | -1.4 | -9.2
O=C(CNC(=O)c1ccc(-c2ccccc2)cc1)Nc1cccc(CO)c1 | nt | 3.7 | nt | -3.5
CCOC(=O)c1ccc(NC(=O)CSc2nnc(CNC(=O)c3c(F)cccc3Cl)o2)cc1 | -0.8 | 2.7 | 0.6 | 99.4*
NC(=Nc1ccc(N)cc1)C(N)=Nc1ccc(N)cc1 | 15.6 | -10.8 | -0.9 | 99.2*
COCCn1c(-c2ccc(OC)cc2)cnc1SCC(=O)Nc1cc(C)on1 | -2.9 | -15.0 | -35.5 | -38.1
CC(=O)Nc1ccc(SCC(=O)NCC2(N3CCCCC3)CCCCC2)cc1 | nt | 6.0 | nt | 98.9*
CC(=O)Nc1cccc(C(=O)NC(C)c2ccc(-n3ccnc3)cc2)c1 (centres undefined) | 6.7 | 3.5 | 0.8 | 2.3
COc1ccc(Nc2c3c(nc4ccc(C)cc24)CCC3)cc1 | 11.5 | -30.4 | -0.6 | nt
OC(COCc1cccs1)CN1CCN(c2cccc(Cl)c2)CC1 (centres undefined) | -3.6 | 12.6 | 0.1 | 91.4*
O=C(O)C1Sc2[nH]c(=O)sc2C2c3cc(Cl)ccc3OC(=O)C12 (centres undefined) | 5.4 | 2.6 | -0.5 | 94.0*
CCc1ccc(NC(=O)C2CCCCC2C(=O)O)cc1 (centres undefined) | 4.1 | 4.5 | -0.2 | -4.6
Cc1sc(NC(=O)CN2CCCC2)nc1-c1ccc2c(c1)CCN2C(=O)c1cccc(F)c1 | 10.4 | 16.6 | 1.0 | ?
SMILES | PfM18AAP inh | Mot1-301 SUMO | HIF act | ALR H2O2 inh
CCCCCCCCN1[C@@H](CC(=O)OC)c2cc(C(F)(F)F)ccc2S1(=O)=O | nt | 4.6 | 0.0 | -1.6
CCN(Cc1cc(OC)c(OC)c(OC)c1)C(=S)Nc1cccc(SC)c1 | 3.1 | 19.0 | 2.4 | -14.0
Cc1cc2cc(CNC(=O)C3CCCC3)ccc2n1C | nt | -1.3 | 0.5 | 96.6*
CO/N=C\CC(=O)Nc1ccc(Oc2ccccc2)cc1 | -17.1 | 6.4 | 0.5 | -22.3
COc1ccccc1NC(=S)N1CCCCCC1 | 0.5 | -4.4 | 1.9 | -10.9
CCN(CC)S(=O)(=O)c1ccc(C)c(NC(=S)N2CCN(Cc3ccc4c(c3)OCO4)CC2)c1 | 5.2 | 4.5 | 0.4 | 0.5
CCOC(=O)N1CCC(Nc2cccc(SC)c2)CC1 | 14.3 | -10.0 | -0.6 | 97.5*
CC(=O)Nc1ccc(NC(=O)c2ccc(S(=O)(=O)N(C)c3ccccc3)cc2)cc1 | nt | 0.3 | nt | -2.5
N#CCC(=O)Nc1ccc(C(=O)NCC2(N3CCOCC3)CCCCC2)cc1 | nt | -16.7 | nt | 98.7*
Cc1[nH]c2ccccc2c1C(c1ccccn1)N1CCC(C(N)=O)CC1 (centres undefined) | 4.3 | -18.3 | -0.2 | 97.8*
COc1cccc2cc(-c3ccnc(=S)[nH]3)oc12 | 7.7 | nt | 1.7 | 99.0*
CC(C)n1cc(C(=O)N2CCCC(N3CCN(c4cccc(Cl)c4)CC3)C2)cn1 (centres undefined) | 0.5 | 6.8 | 0.5 | 89.2*
Cc1ccnc(NC(=O)Cc2ccc(-c3ccccc3)cc2)c1 | 0.2 | 2.3 | 0.9 | -3.1
CSCCC(NS(=O)(=O)c1ccc(C)cc1)C(=O)NCC(C)(C)N1CCOCC1 (centres undefined) | nt | 8.0 | nt | -8.2
COc1ccccc1Nc1ccc([N+](=O)[O-])cc1N | 31.1* | 275.3 | 0.0 | nt
Cc1ccc(N=C(NO)c2nonc2N)cc1 | 3.0 | -2.8 | -1.5 | 91.9*
Cc1sc(NC(=O)CSc2nnc(C(C)C)n2C)c(C#N)c1C | 5.0 | -1.2 | -0.2 | 23.9
CCCCN(Cc1ccco1)S(=O)(=O)c1csc(C(N)=O)c1 | -13.4 | 21.5 | 0.9 | 0.1
O=C(Nc1ncccc1O)c1ccc2c(c1)OCCO2 | nt | 24.6 | 12.5* | -2.4
COc1cc(CNc2ccc(N3CCOCC3)cc2)ccc1OCC(=O)NC(C)(C)C | 5.0 | -8.0 | -16.5 | 99.3*
Cc1cc(=O)[nH]c(SCC(=O)Nc2nnc(CC(C)C)s2)n1 | -0.6 | 23.7 | -0.3 | -11.6
CC(=O)Nc1ccc2c(c1)nc(CCNC(=O)c1ccco1)n2C | -3.8 | -8.6 | -0.4 | 3.5
COc1ccc(CC(=O)Nc2cccc(-c3nnc(-c4ccccc4)o3)c2)cc1OC | -4.4 | nt | 376.2* | nt
CCCn1cc(NC(=O)c2cc(-c3ccccc3)on2)cn1 | 8.1 | 16.6 | 10.5* | 0.0
Cc1cc(C)c2c(N)c(C(=O)Nc3ccccc3F)sc2n1 | 1.1 | -6.8 | 29.6* | -2.1
SMILES | PfM18AAP inh | Mot1-301 SUMO | HIF act | ALR H2O2 inh
Cc1cc(N2CCOCC2)nc2ccc(NC(=S)NC(C)C)cc12 | 7.9 | 16.4 | -13.5 | 92.7*
O=C(CSc1nc(=O)n(CCCN2CCOCC2)c2c1CCCC2)Nc1ccccc1Cl | nt | 3.0 | -62.4 | -4.4
Cc1csc(=Nc2ccccc2)n1C | -3.7 | 1.9 | -0.2 | 99.0*
Cc1cc(OC(=O)c2ccco2)c2c(C)cc(=O)oc2c1 | 0.8 | 2.9 | 0.1 | 9.0
O=C(CSc1ccccc1)NCC1(N2CCOCC2)CCCCC1 | nt | -3.4 | 0.4 | -1.5
COCCNc1c2c(nc3c(-c4ccccc4)c(C)nn13)CCCC2 | 3.4 | -2.3 | 0.0 | 41.9

Compound activity (PubChem BioAssay)
